Source: PubChem (several laboratories)
TRAIL sens C8 – viability loss with TRAIL in NB7+C8 cells, primary screen, TRAIL sensitizer project, cell-based, ATPlite luminescence | inhibition (viability loss, TRAIL sensitization), % at 10 µM | hit rate 1% among 360,000;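 active = compounds causing at least 50% loss of cell viability in the single-dose screen, relative to plate controls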
aSyn 5UTR inh – MLPCN primary screen, SNCA 5' untranslated region. hit rate 0.82% among 300,000. inhibition, % (tested at 7.5 µM). alpha-synuclein 5'UTR reporter, inhibitor activity. AID 1813, 2009; in the data active = inhibition above about 60%; inconclusive = no clear call, values can overlap the other calls;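 note: H4 neuroglioblastoma cells stably carrying SNCA 5'UTR luciferase fusion; 0% = DMSO wells and 100% = positive control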
TROY NFkB inh – inhibitors of TROY-driven NF-kB signaling, primary screen, Q293 LMP1-TROYcd cells, NF-kB luciferase, uHTS; hit rate 0.98% among 360,000; AID 1347056, 2019; inhibition, % at 10 µM; Q293 LMP1-TROYcd NF-kB luciferase reporter, 4 h;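 active = compounds whose plate-normalised and pattern-corrected inhibition of the luciferase reporter signal at the single screening dose is 50% or more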
HSP90 refold inh – HSP90 inhibitors, primary screen, cell lysate, luminescence; Heat shock protein HSP 90 (rabbit reticulocyte lysate; luciferase refolding); Rabbit reticulocyte lysate, luciferase refolding luminescence, 3 h; inhibition, % at 5.6 µM; hit rate 0.91% among 290,000;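 active = inhibition above the screen-wide mean plus 3 SD, computed separately per campaign, cut at about 16% in these data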;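 note: 0% = DMSO wells and 100% = 60 µM geldanamycin wells; inhibitors lower the luminescence because luciferase stays unfolded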
HIF-2a inh – HIF-2a reporter inhibitors, primary screen, luminescence, 786-0 RCC cells | AID 624352, 2012 | hit rate 0.72% among 360,000 | inhibition, % at 18.8 µM | 786-0 RCC cells HIF-2a reporter, luciferase luminescence, overnight;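 active = inhibition of the luminescence signal of 40% or more relative to plate controls, in a single-dose primary screen at 18.75 µM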
TWEAK-Fn14 inh – inhibitors of TWEAK-Fn14 signaling, primary screen, luciferase reporter cells, uHTS; hit rate 2% among 360,000; inhibition, % at 10 µM; TWEAK-stimulated Fn14 reporter cells, luciferase luminescence, 8 h; in the data active = inhibition above about 50%
Starred values were filed as active, the others as inactive; u = inconclusive; x = no result given. The list is not random: actives were taken first. Their share in the collection is about 3.9%.

SMILES	TRAIL sens C8	aSyn 5UTR inh	TROY NFkB inh	HSP90 refold inh	HIF-2a inh	TWEAK-Fn14 inh
COc1cccc(CNc2nc3cc(-c4cccc(Cl)c4)sc3c(=O)n2C)c1	7.5	x	5.5	x	-53.8	-28.1
O=C1c2ccccc2NC(c2cccc(O)c2)N1O (stereo not drawn)	-1.4	-11.4	82.8*	1.4	-104.5	18.4
CC1=C(C(=O)N2CCOCC2)CC(CC(=O)NC2CCCCC2)C(=O)N1Cc1ccc(C(C)(C)C)cc1 (stereo not drawn)	-5.7	x	-0.1	x	-5.2	-2.2
O=C(NCC1CCCO1)c1ccc(Br)c(S(=O)(=O)N2CCOCC2)c1 (stereo not drawn)	4.7	x	5.9	x	4.4	4.1
N#CCCN(C(=S)NC(=O)C1CCCCC1)c1ccccc1F	-6.0	x	-6.5	x	1.8	-12.3
COCCSc1nnc(NS(=O)(=O)c2ccc(C)cc2)s1	-9.1	-32.8	53.6*	-9.1	4.3	-2.3
COCCOC(=O)C1=C(C)NC(=O)NC1c1ccc(-c2ccc(F)cc2)o1 (stereo not drawn)	-5.0	15.8	-18.1	-1.2	9.9	-8.2
CN1/C(=C/C(=O)C2CC2)C(C)(C)c2ccccc21	-0.3	x	-30.7	-1.4	-6.0	-3.1
CCc1ccc(/C=C2\SC(=S)N(CCC(=O)NC3=NCCS3)C2=O)cc1	x	89.5*	x	-1.4	x	x
O=C1N=C(N2CCC(Cc3ccccc3)CC2)S/C1=C/c1cn[nH]c1-c1ccccc1	12.2	2.8	47.3	3.2	0.9	76.8*
CC1(C)CC(=O)C=C(C#CC2(O)CCCCC2)C1	20.8	x	8.3	x	33.7	63.8*
Cc1ccccc1NCc1ccccc1O	-7.3	-8.5	10.4	1.8	-14.9	13.8
COc1ccc(C2CC(=O)N(C)c3ccccc3S2)cc1 (stereo not drawn)	-0.1	-38.3	56.9*	4.3	-28.9	70.0*
COc1ccc2nnc(-c3ccc(C(F)(F)F)cc3)n2n1	4.2	13.8	-12.2	-3.0	20.9	61.4*
O=C(CC(c1ccccc1)c1ccccc1)Nc1ccc2c(c1)OCCO2	-3.3	-53.6	22.2	5.1	13.7	52.3*
CN1C2CCC1/C(=C\c1ccccc1)C(=O)/C2=C\c1ccccc1	36.4	-185.1	-6.9	5.0	88.6*	56.4*
COc1ccc(CN2CCC(C)(Oc3ccc(C(C)=O)cc3)C2)c2ccccc12 (stereo not drawn)	5.1	x	-13.3	x	8.8	-2.6
COc1ccc(S(N)(=O)=O)cc1C(=O)NNC(=O)C1COc2ccccc2O1 (stereo not drawn)	-3.4	x	-6.6	x	-2.3	-6.1
O=S(=O)(CCNCc1ccco1)NC1CCCCC1	-20.5	x	3.7	x	-3.0	-2.8
COc1ccc2nc(NC(=O)CSc3cn[nH]n3)sc2c1	5.5	-67.6	-43.5	-0.2	-165.5	1.1
Cc1ccccc1Nc1nc(N)c2ccccc2n1	63.4*	-9.5	-33.7	18.4*	-106.8	53.5*
O=C(Nc1ccc(C(=O)O)cc1)/C(=C\C=C\c1ccccc1)NC(=O)c1ccccc1Cl	53.9*	12.1	-28.2	4.6	-107.0	1.8
CCCCCCCCCn1ccc(=N)cc1	31.6	81.9*	54.1*	-4.0	24.5	37.1
O=C(COc1ccccc1[N+](=O)[O-])Nc1ccc(NC(=O)c2cc3ccccc3o2)cc1	34.8	-118.8	51.9*	-0.8	0.4	1.4
O=C(CCc1ccccc1O)N/N=C/c1ccc(Sc2cccc3cccnc23)o1	9.8	-20.8	-7.9	6.3	14.8	108.8*
SMILES	TRAIL sens C8	aSyn 5UTR inh	TROY NFkB inh	HSP90 refold inh	HIF-2a inh	TWEAK-Fn14 inh
CCOc1ccccc1OCC(=O)NC1CCSc2ccccc21 (stereo not drawn)	-4.7	x	3.5	x	-64.3	-36.9
CN(Cc1ccccc1)C(=O)[C@@H]1CCCN1C(=O)[C@@H]1CCCN1C(=O)c1cccc2ccccc12	-0.5	x	-12.9	x	10.4	-4.7
COc1ccc(C2=Nn3c(nnc3-c3ccccc3Cl)SC2)cc1OC1CCCC1	7.6	x	52.7*	x	29.0	7.9
CCN=c1scc(C)n1/N=C/c1cc(Br)c(O)c(OC)c1	21.9	25.2	58.2*	-4.1	-37.5	-26.1
CCCCCCCCSc1nnc(-c2ccc(OC)cc2)o1	4.9	111.2*	-32.6	-5.5	35.7	-1.3
Cc1ccccc1NC(=O)CSc1ccc(-c2ccc(-n3cccn3)cc2)nn1	34.9	-37.5	6.0	x	-24.8	-46.9
CN(C)S(=O)(=O)c1ccc(C(=O)Nc2nc(-c3ccccc3)c(C(=O)c3ccccc3)s2)cc1	13.8	19.9	-15.5	-1.2	1.2	44.6
Cc1ccnc(NC(=O)c2ccc3c(c2)NC(=O)C(C)S3)c1 (stereo not drawn)	48.1	x	43.9	x	-82.9	66.6*
C[C@@H]1CN([C@@H](C)CO)C(=O)CCCn2nncc2CO[C@@H]1CN(C)S(=O)(=O)c1ccc(Oc2ccccc2)cc1	-7.4	x	-7.2	x	0.8	-12.1
COc1ccc(OC)c(N=Nc2c(O)c3ccccc3[nH]c2=O)c1	17.6	x	26.8	x	5.1	19.3
c1ccc(-c2csc3ncnc(NCc4ccccn4)c23)cc1	17.2	12.5	-13.5	-1.0	22.0	64.9*
COCCN(Cc1ccc(C)cc1)C(=O)[C@H]1O[C@@H](n2ccc(N)nc2=O)[C@H](O)[C@@H]1O	-3.1	x	6.1	x	-2.0	5.5
CC(C)[C@@H]1Cc2[nH]c(=O)[nH]c(=O)c2[C@H](c2ccc(F)cc2)O1	-24.5	x	16.5	x	12.3	-7.1
CC(=O)/C=C/c1ccc2ccccc2n1	14.9	-32.2	-6.6	-3.0	34.5	63.8*
CC(=O)O[C@H]1C(=O)[C@@]2(C)[C@H]([C@H](OC(=O)c3ccccc3)[C@]3(O)C[C@H](OC(=O)[C@H](O)C(NC(=O)c4ccccc4)c4ccccc4)C(C)=C1C3(C)C)[C@]1(OC(C)=O)CO[C@@H]1C[C@@H]2O (stereo partly drawn)	13.2	72.3*	7.8	x	10.3	23.3
COCc1cc(CN2CCN(Cc3ccsc3)C(CCO)C2)ccc1OC (stereo not drawn)	0.1	-4.7	2.7	-3.4	5.9	19.5
C=C(C(=O)c1ccccc1)C(C)C(=C)C(=O)c1ccccc1	-3.0	-148.7	0.5	4.5	91.0*	94.5*
Cc1cc(Cl)c(S(=O)(=O)N2CCSCC2)cc1OCC(=O)NC1CCCCC1	28.4	3.4	41.1	-2.8	21.7	60.9*
CS(=O)(=O)c1cccc(C(=O)Nc2ccc(-c3nc4ccccc4[nH]3)cc2)c1	28.4	-23.1	-49.2	-0.6	-63.6	-52.9
Cc1ccccc1C(=O)O/N=C/c1c(N2CCOCC2)n(C)c2ccccc12	6.9	86.5*	5.2	-0.3	6.0	-10.4
C[C@@H]1CN([C@H](C)CO)C(=O)c2cc(C#C[C@@H](C)O)cnc2O[C@H]1CN(C)C(=O)c1ccc(F)cc1	-4.4	x	-14.9	x	10.7	-50.7
O=C(Nc1c(-c2ccccc2)[nH][nH]c1=O)c1cccs1	-1.6	x	x	x	12.7	x
